This is an account of results in publication PMC4081100, “A DNA-binding-site landscape and regulatory network analysis for NAC transcription factors in Arabidopsis thaliana”.

GST-WRKY1(266-371), sequence (Q9SI37 266-371): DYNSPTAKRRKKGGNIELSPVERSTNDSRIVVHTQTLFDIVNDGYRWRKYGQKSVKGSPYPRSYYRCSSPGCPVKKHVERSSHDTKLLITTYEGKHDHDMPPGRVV

For the test, the target named is GST-WRKY1(266-371) (Arabidopsis thaliana, UniProt Q9SI37 266-371). Put plainly: universal protein binding microarray (PBM); transcription factors of Arabidopsis thaliana; high values mean tight binding. The note with it: protein: recombinant; tags: GST; dsDNA, one strand shown. The method in brief:
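GST-tagged proteins (NAC-domain, full-length or DNA-binding-domain) were induced in cells, with zinc acetate supplied for zinc-finger proteins, then purified on glutathione–Sepharose 4B. Each was tested in duplicate at 200 to 500 nM final on custom all-10-mer Agilent 4 × 180K arrays rendered double-stranded by primer extension. The binding value is the normalised enrichment score (E-score) across gapped and ungapped 8-mers.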
Turning to AGGGGTCA, the binding signal came to 0.415 E-score. As for GCGAGTCA, the figure is 0.414 E-score; as for ATGGTCAG, 0.421 E-score; as for CTTGGTCA, 0.429 E-score. Take GTCTTTGA: the binding signal worked out at 0.411 E-score. Turning to TGACCTCA, the binding signal was found to be 0.41 E-score.

For ATGAGTCA, the binding signal worked out at 0.427 E-score.

GGGGGTCA: the binding signal worked out at 0.423 E-score. As for CAAGACCG, the figure is 0.405 E-score. As for AGGTCGTC, the figure is 0.416 E-score; as for CCGGTCAG, 0.44 E-score; as for ATTGACCC, 0.478 E-score. The value for CGGTCATA was 0.415 E-score. In the case of GTCGGTCA, the binding signal worked out at 0.45 E-score. As for GACCAGTC, the binding signal was found to be 0.406 E-score.

Consider GCTCTGAC, for which the binding signal stood at 0.403 E-score. As for GTCAAGGA, the figure is 0.455 E-score. The value for CAACGACC was 0.421 E-score; that for GGCTGACC was 0.431 E-score; that for GACGACCA was 0.43 E-score.

Turning to CCCGGTCA, the binding signal worked out at 0.445 E-score. Consider GCGGGTCA, for which the binding signal is 0.421 E-score.

Regarding AAGTCCAC, the binding signal was 0.418 E-score. The value for GTGGACCA was 0.418 E-score; that for CGGGTCAG was 0.408 E-score. The value for AGTCAACC was 0.486 E-score; that for CGGAGTCA was 0.405 E-score.

Turning to AGTCGGTC, the binding signal was 0.403 E-score. The value for ACTCTGAC was 0.437 E-score; that for CGGGTCAA was 0.487 E-score; that for CTGACCTA was 0.413 E-score. With CCGAGTCA, the binding signal was 0.409 E-score. The value for GGAGTCAA was 0.476 E-score; that for CGGTCAGA was 0.46 E-score; that for CATTGACC was 0.491 E-score.

As for CAGGTCAG, the binding signal is 0.418 E-score. The value for GACTGACC was 0.42 E-score; that for AGTCAGAG was 0.44 E-score.
